Source: PubChem BioAssay
KB-V1 MDR tox: KB-V1 MDR subline cytotoxicity; KB-V1 MDR cells viability, CellTiter-Glo, 72 h; Potency, µM (titrated, usually from 46.1 µM), actives largely listed as cytotoxic; 400,000 compounds, 3.4% hits; AID 1347076; also: nearly all actives have a fitted effect of over 60% in size
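KB-V1 cells (P-gp-expressing MDR subline of KB-3-1) in phenol-red-free DMEM with 10% FBS were exposed to library compounds over a concentration series for 72 h at 37 degrees C. Viability read by CellTiter-Glo luminescence; concentration-effect curves fitted after normalization.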
KB-3-1 tox: kills parental KB-3-1 adenocarcinoma cells; KB-3-1 viability, CellTiter-Glo ATP luminescence, 72 h; Potency, µM (top dose mostly 46.1 µM), most hits filed as cytotoxic; 400,000 compounds, 1.4% hits; AID 1347075; also: nearly all actives have a fitted effect of over 60% in size
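Parental KB-3-1 adenocarcinoma cells in phenol-red-free DMEM with 10% FBS were pin-treated with compounds at several concentrations, incubated 72 h at 37 °C, and viability read by CellTiter-Glo luminescence; concentration-effect curves were fitted after normalization.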
MCF10A rerep: DNA re-replication induction in MCF 10a cells; Potency, µM (series often up to 46.1 µM), hits mostly activators; MCF 10A DNA re-replication, Hoechst nuclear intensity, 48 h; 350,000 compounds, 2.9% hits; also: nearly all actives have a fitted effect of over 50% in size
HT1080-NT tox: kills 2HG-producing HT-1080-NT fibrosarcoma cells; HT-1080-NT fibrosarcoma viability, CellTiter-Glo ATP luminescence, 48 h; Potency, µM (doses to about 46.1 µM), actives largely listed as cytotoxic; 360,000 compounds, 1.6% hits; AID 686970;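 also: NT is the 2HG producing partner of a matched IDH1 knockdown line; nearly all actives have a fitted effect of over 55% in size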
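Fibrosarcoma NT cells, 750 per well in 5% FBS RPMI, were exposed to compound for 48 hours. Viability: CellTiter-Glo luminescence.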
SW480 rereplic: induces DNA re-replication in SW480 colon adenocarcinoma cells; SW480 DNA re-replication, Hoechst DNA content imaging, 48 h; Potency, µM (titrated, usually from 46.1 µM), usual class: activators; 340,000 compounds, 1.8% hits; also: nearly all actives have a fitted effect of over 55% in size
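Per well, 250 cells were exposed to pinned compound for 48 hr. Nuclear DNA was visualised with Hoechst (40 min, 37 C) and total object intensity recorded by fluorescence scanning.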
HT1080 IDH1KD tx: HT-1080 IDH1 knockdown cell toxicity (counter line) | 360,000 compounds, 2% hits | Potency, µM (top dose mostly 46.1 µM), hits mostly cytotoxic | HT-1080 IDH1 knockdown viability, ATP luminescence, 48 h
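Viability of IDH1-knockdown HT-1080 fibrosarcoma cells was assessed by CellTiter-Glo after 48 h at 37 °C with titrated compound; concentration-effect curves were classified by fit quality and response size.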
Each line names hits and unclear results; the compound was inactive in the other large screens. In the library only some 7.9% were active in any assay of this set; here they are far more common. Calls follow the shape of the dose curve; as a rule, active = well fitted curve in the direction sought with a large enough effect; inconclusive = small, poorly fitted or top-dose-only effect, or another doubt; inactive = no such curve, though single readings can be large; an effect the other way counts as inactive or inconclusive.

O=S(=O)(c1ccccc1)c1nc(-c2ccc(F)cc2)oc1N1CCCCCC1	KB-V1 MDR tox inconclusive (no result: MCF10A rerep, HT1080-NT tox, SW480 rereplic, HT1080 IDH1KD tx)
CNC(=O)c1sc(N2N=C3/C(=C\c4ccccc4)CCCC3C2c2ccccc2)nc1C (configuration not stated)	MCF10A rerep inconclusive, SW480 rereplic 8.2µM (no result: KB-V1 MDR tox, KB-3-1 tox)
CC(=O)Nc1ccc(C(=O)OCC(=O)N(Cc2ccccc2)C(C)(C)C)cc1	KB-V1 MDR tox 14.6µM
Cc1ccc(CSC(Nc2ccc(F)cc2)=C(C#N)C#N)cc1	KB-V1 MDR tox 13µM, KB-3-1 tox inconclusive, MCF10A rerep 13µM, HT1080-NT tox inconclusive, SW480 rereplic inconclusive, HT1080 IDH1KD tx inconclusive
Cc1cc(C)c(NC(=O)C2CC(=O)N(Cc3ccccc3)C2)c(C)c1 (configuration not stated)	SW480 rereplic 16µM
Cc1[nH]c2ccc(C(=O)N3CCN(c4cccc(Cl)c4)CC3)cc2c1C	KB-V1 MDR tox inconclusive, KB-3-1 tox inconclusive, MCF10A rerep inconclusive, HT1080-NT tox inconclusive, SW480 rereplic inconclusive, HT1080 IDH1KD tx 7.31µM
O=S(=O)(/N=S1\CC=CCN1S(=O)(=O)c1ccccc1)c1ccccc1 (configuration not stated)	MCF10A rerep 18µM, HT1080-NT tox inconclusive, SW480 rereplic inconclusive, HT1080 IDH1KD tx inconclusive
O=C(c1cc(-c2ccccc2)nc2ccccc12)N1CCc2ccccc2C1	KB-V1 MDR tox 18µM, KB-3-1 tox inconclusive
C=CCCCCCCCCC(=O)N1CCN(c2cc3c(cc2F)c(=O)c(C(=O)O)cn3CC)CC1	none
COc1cccc2c1Oc1ncccc1N(C(=O)CCC(=O)NC(C)C)C2	none (no result: MCF10A rerep, HT1080-NT tox, SW480 rereplic, HT1080 IDH1KD tx)
CC(C)Cc1cc(C(=O)Nc2sc3c(c2C#N)CCCC3)no1	none
Cc1nc2cc(OCc3cc(C(=O)NC(C)c4cnn(C)c4)no3)ccc2s1 (configuration not stated)	KB-V1 MDR tox 10.3µM
CCC(C)Sc1ccc([C@@H]2[C@H]3C(=O)N(CC)C(=O)[C@H]3[C@]3(C(=O)OC)CCCCN23)cc1 (some centres not stated)	KB-V1 MDR tox 10µM, KB-3-1 tox inconclusive, SW480 rereplic inconclusive
O=C1CCCC2=C1C(c1ccsc1)CC(=O)N2c1ccccc1 (configuration not stated)	KB-V1 MDR tox 13µM
COC(=O)C1CSC(C)(C)C(=O)N1 (configuration not stated)	MCF10A rerep 0.92µM
NCCOc1ccc(C23CC4CC(CC(C4)C2)C3)cc1	KB-V1 MDR tox inconclusive, KB-3-1 tox inconclusive, MCF10A rerep 4.1µM, HT1080 IDH1KD tx inconclusive
Nc1[nH]c(C(=O)c2ccccc2)c(-c2ccc(Br)cc2)c1C(=O)c1ccc(Br)cc1	none (no result: MCF10A rerep, SW480 rereplic)
Cc1oc2c(cc(NS(=O)(=O)c3ccc(Cl)cc3)c3ccccc32)c1C(=O)OCc1ccccc1	none (no result: MCF10A rerep, HT1080-NT tox, SW480 rereplic, HT1080 IDH1KD tx)
CCOc1ccc(/C=C/C2=NNC(=O)CC2)cc1	KB-V1 MDR tox 1.8µM
CCS(=O)(=O)c1ccc(O)c(NC(=O)COc2ccccc2)c1	none
CC(=O)/C=C/n1c(=S)oc2ccccc21	KB-V1 MDR tox 16µM, KB-3-1 tox inconclusive, MCF10A rerep 3.3µM, HT1080-NT tox 5.2µM, HT1080 IDH1KD tx 5.2µM
Cc1cc(C)c2oc(-c3ccc(C)c(NC(=S)NC(=O)c4cccs4)c3)nc2c1	MCF10A rerep 9.2µM
O=C(O)c1ccccc1NS(=O)(=O)c1cccc2cccnc12	none
CSCC[C@H](NC(=O)N1CCn2c1nc1ccccc12)C(=O)NCC1CCCO1 (some centres not stated)	none
Cc1cccc(C(=O)Nc2nc(C)c(C(=O)Nc3ccc4c(c3)CCC4)s2)c1	KB-V1 MDR tox inconclusive, KB-3-1 tox inconclusive, HT1080-NT tox 11µM, HT1080 IDH1KD tx inconclusive
COC(=O)[C@@]1(Cc2ccc(F)cc2)[C@H]2c3cc(C(=O)N4CCCC4)n(Cc4ccc(C(F)(F)F)nc4)c3C[C@H]2CN1C(=O)c1ccccc1	KB-3-1 tox inconclusive, SW480 rereplic 16µM
N#CCC(=O)Nc1ccc(C(=O)OC(C(=O)Nc2ccc([N+](=O)[O-])cc2Br)c2ccccc2)cc1 (configuration not stated)	none
COc1ccc(-c2cc(NC=O)c3ncc(-c4ccc(C(C)=O)cc4)n3c2)cc1OC	KB-V1 MDR tox inconclusive, HT1080-NT tox 16µM, HT1080 IDH1KD tx 13µM (no result: MCF10A rerep, SW480 rereplic)
Cc1cc(=O)[nH]c2c1c(C)nn2C1CCOC(C)(C)C1 (configuration not stated)	SW480 rereplic 6.5µM
COc1ccc(NC(=O)c2sc3nc(N4CCOCC4)c4c(c3c2N)CCCC4)cc1	none (no result: MCF10A rerep, SW480 rereplic)
C=CCOc1c(Br)cc(CNc2ccc(NC(=O)C(C)C)c(OC)c2)cc1OC	KB-V1 MDR tox 4.1µM, KB-3-1 tox inconclusive, MCF10A rerep 5.8µM, HT1080-NT tox inconclusive, SW480 rereplic 18µM, HT1080 IDH1KD tx inconclusive
COc1cccc(CNC(=O)[C@@H]2CCCN2C(=O)[C@H]2CCCCN2C(=O)c2cccc(OC)c2)c1	none (no result: MCF10A rerep, SW480 rereplic)
COc1ccc([C@H]2C[C@H](O)[C@@H](n3cc(C4CC4)nn3)CN2CC2CCCCC2)cc1	KB-V1 MDR tox inconclusive (no result: MCF10A rerep, SW480 rereplic)
O=C1CCC(/C=C/c2ccccc2)=NN1Cc1ccccc1Cl	none
O=C(OCc1cc(Cl)cc2c1OCOC2)c1cccnc1Cl	none
COc1ccccc1C1C(C(N)=O)=C(C)Nc2nc(SCc3ccccc3F)nn21 (configuration not stated)	KB-V1 MDR tox inconclusive (no result: MCF10A rerep, HT1080-NT tox, SW480 rereplic, HT1080 IDH1KD tx)
C[C@@H]1CN([C@@H](C)CO)C(=O)c2cc(C#CCN(C)C)cnc2O[C@H]1CN(C)Cc1ccc2c(c1)OCO2	none (no result: MCF10A rerep, SW480 rereplic)
CCN(CC)C(=O)CSC(Nc1ccc(F)cc1)=C(C#N)C#N	none
Cc1ccc(Cn2c(=N)c(C(=O)NC3CCCC3)cc3c(=O)n4ccccc4nc32)cc1	MCF10A rerep inconclusive, SW480 rereplic 1.6µM
CC(C)[C@H](NC(=O)c1ccc(Br)cc1)C(=O)NC1CCCCC1	none
COCOc1ccc(-c2ncc(OCCN3CCCC3=O)nc2NC(=O)c2cc3ccccc3s2)cc1	none (no result: MCF10A rerep, SW480 rereplic)
Cc1ccc(-c2nc3cccc(C)n3c2Nc2ccc(F)cc2)o1	none (no result: KB-V1 MDR tox, KB-3-1 tox, MCF10A rerep, SW480 rereplic)
COC(=O)[C@@]12C[C@@H](CC(=O)NCc3ccc(OC)c(OC)c3)C(=O)N(CCc3ccc(OC)c(OC)c3)C1=CCC(C)(C)C2	KB-V1 MDR tox inconclusive (no result: MCF10A rerep, SW480 rereplic)
O=[N+]([O-])c1ccc(NN=Cc2cccc([N+](=O)[O-])c2)cc1	MCF10A rerep 23.1µM, HT1080-NT tox inconclusive, HT1080 IDH1KD tx inconclusive
COC(=O)c1c(NC(=O)c2ccccc2)sc(C(N)=O)c1C	KB-3-1 tox inconclusive, HT1080 IDH1KD tx inconclusive
